In experiment [1] the target is Sphingosine kinase 1 (Homo sapiens) (UniProt Q9NYA1). The conditions noted are these: at 1 µM.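 Note: mean SPHK1 inhibition value reported from the GSK PKIS kinase panel screen.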
Experiment [2] has as its target T1, Sphingosine kinase 2 (Homo sapiens) (UniProt Q9NRA0).
T1 sequence (whole entry): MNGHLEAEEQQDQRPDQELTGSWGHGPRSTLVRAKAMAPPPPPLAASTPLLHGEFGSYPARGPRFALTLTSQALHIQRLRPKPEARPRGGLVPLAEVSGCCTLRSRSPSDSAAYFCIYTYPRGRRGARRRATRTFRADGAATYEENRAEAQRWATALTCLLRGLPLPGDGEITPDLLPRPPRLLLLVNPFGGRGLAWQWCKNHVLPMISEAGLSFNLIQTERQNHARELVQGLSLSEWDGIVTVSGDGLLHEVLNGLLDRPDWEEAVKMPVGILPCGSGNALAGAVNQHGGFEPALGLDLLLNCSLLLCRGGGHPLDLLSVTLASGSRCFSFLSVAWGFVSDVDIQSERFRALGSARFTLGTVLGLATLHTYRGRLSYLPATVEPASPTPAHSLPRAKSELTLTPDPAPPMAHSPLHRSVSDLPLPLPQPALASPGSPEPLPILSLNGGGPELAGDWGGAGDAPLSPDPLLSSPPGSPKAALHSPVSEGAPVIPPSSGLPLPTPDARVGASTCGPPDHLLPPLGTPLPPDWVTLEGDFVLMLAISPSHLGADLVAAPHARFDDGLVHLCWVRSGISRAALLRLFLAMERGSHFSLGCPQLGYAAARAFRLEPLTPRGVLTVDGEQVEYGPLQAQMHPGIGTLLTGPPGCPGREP
The conditions noted are these: at 0.1 µM.

In experiment [3] the target is T1, Sphingosine kinase 2 (Homo sapiens). The conditions noted are these: at 1 µM.
Experiment [4] concerns the target Casein kinase II subunit alpha (Homo sapiens) (UniProt P68400). The conditions noted are these: at 0.1 µM.
The target is the same in experiment [5]. The conditions noted are these: at 1 µM.
Experiment [6] concerns the target T2, Inhibitor of nuclear factor kappa-B kinase subunit alpha (Homo sapiens) (UniProt O15111).
T2 sequence (whole entry): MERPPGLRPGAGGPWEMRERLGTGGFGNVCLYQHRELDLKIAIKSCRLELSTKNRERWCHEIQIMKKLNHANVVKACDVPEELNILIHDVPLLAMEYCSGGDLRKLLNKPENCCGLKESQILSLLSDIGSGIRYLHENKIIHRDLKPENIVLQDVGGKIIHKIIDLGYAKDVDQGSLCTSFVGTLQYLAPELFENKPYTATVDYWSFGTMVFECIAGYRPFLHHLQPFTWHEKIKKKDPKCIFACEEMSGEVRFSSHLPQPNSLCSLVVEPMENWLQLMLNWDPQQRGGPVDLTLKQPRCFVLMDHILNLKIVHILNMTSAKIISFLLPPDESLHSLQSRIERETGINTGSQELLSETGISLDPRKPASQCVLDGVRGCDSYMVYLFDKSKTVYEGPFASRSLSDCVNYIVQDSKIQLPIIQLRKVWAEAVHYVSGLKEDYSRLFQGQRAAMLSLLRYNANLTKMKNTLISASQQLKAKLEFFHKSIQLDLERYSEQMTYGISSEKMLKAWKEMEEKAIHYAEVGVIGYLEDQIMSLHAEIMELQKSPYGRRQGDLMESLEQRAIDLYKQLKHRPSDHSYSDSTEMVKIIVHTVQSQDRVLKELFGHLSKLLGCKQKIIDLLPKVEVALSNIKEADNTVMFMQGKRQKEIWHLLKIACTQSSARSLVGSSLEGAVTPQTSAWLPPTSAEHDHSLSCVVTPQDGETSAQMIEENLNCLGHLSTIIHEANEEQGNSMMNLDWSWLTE
The conditions noted are these: at 0.1 µM.

The target of experiment [7] is T2, Inhibitor of nuclear factor kappa-B kinase subunit alpha (Homo sapiens). The conditions noted are these: at 1 µM.
Experiment [8] deals with T3, Inhibitor of nuclear factor kappa-B kinase subunit beta (Homo sapiens) (UniProt O14920).
T3 sequence (whole entry): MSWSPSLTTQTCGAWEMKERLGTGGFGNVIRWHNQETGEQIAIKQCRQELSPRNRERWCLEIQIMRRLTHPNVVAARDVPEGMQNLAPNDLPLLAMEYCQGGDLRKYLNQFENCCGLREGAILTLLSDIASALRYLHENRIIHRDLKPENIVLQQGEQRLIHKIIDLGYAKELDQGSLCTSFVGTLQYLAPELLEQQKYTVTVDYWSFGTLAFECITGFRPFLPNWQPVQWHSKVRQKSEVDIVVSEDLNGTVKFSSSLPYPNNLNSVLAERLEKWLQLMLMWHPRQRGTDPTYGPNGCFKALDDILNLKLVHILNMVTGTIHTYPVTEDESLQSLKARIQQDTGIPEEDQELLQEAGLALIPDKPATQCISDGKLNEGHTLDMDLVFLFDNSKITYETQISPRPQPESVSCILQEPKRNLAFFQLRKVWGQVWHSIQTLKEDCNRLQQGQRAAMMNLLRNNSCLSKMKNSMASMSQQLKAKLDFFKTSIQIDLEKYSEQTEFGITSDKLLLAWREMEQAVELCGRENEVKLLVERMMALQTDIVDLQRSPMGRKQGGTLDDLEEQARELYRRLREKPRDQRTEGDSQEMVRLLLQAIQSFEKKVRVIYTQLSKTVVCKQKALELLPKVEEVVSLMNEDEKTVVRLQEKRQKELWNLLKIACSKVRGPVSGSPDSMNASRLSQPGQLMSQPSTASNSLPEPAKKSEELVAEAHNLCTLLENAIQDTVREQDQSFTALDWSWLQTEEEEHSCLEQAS
The conditions noted are these: at 0.1 µM.

The target of experiment [9] is T3, Inhibitor of nuclear factor kappa-B kinase subunit beta (Homo sapiens). The conditions noted are these: at 1 µM.
Experiment [10] addresses T4, Inhibitor of nuclear factor kappa-B kinase subunit epsilon (Homo sapiens) (UniProt Q14164).
T4 sequence (whole entry): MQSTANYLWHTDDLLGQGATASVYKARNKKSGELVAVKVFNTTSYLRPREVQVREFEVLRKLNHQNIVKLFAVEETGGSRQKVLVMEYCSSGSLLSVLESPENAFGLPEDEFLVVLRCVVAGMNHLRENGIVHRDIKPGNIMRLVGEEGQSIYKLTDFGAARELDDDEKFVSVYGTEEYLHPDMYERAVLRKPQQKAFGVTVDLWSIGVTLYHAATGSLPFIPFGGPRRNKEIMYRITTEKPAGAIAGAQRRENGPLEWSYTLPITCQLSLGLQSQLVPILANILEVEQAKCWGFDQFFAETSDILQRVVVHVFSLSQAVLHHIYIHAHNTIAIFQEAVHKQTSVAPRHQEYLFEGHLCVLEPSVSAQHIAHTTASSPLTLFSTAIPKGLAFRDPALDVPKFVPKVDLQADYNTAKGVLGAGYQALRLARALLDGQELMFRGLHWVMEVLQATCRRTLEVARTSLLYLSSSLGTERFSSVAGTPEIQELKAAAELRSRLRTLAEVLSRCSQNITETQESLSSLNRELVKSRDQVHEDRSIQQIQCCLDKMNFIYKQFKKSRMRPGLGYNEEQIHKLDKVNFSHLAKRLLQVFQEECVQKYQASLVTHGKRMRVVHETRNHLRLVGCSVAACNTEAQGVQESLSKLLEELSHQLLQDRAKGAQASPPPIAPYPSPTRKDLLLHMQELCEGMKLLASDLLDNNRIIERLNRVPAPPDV
The conditions noted are these: at 0.1 µM.

Experiment [11] addresses T4, Inhibitor of nuclear factor kappa-B kinase subunit epsilon (Homo sapiens). The conditions noted are these: at 1 µM.
Experiment [12] concerns the target T5, Serine/threonine-protein kinase Nek1 (Homo sapiens) (UniProt Q96PY6).
T5 sequence (whole entry): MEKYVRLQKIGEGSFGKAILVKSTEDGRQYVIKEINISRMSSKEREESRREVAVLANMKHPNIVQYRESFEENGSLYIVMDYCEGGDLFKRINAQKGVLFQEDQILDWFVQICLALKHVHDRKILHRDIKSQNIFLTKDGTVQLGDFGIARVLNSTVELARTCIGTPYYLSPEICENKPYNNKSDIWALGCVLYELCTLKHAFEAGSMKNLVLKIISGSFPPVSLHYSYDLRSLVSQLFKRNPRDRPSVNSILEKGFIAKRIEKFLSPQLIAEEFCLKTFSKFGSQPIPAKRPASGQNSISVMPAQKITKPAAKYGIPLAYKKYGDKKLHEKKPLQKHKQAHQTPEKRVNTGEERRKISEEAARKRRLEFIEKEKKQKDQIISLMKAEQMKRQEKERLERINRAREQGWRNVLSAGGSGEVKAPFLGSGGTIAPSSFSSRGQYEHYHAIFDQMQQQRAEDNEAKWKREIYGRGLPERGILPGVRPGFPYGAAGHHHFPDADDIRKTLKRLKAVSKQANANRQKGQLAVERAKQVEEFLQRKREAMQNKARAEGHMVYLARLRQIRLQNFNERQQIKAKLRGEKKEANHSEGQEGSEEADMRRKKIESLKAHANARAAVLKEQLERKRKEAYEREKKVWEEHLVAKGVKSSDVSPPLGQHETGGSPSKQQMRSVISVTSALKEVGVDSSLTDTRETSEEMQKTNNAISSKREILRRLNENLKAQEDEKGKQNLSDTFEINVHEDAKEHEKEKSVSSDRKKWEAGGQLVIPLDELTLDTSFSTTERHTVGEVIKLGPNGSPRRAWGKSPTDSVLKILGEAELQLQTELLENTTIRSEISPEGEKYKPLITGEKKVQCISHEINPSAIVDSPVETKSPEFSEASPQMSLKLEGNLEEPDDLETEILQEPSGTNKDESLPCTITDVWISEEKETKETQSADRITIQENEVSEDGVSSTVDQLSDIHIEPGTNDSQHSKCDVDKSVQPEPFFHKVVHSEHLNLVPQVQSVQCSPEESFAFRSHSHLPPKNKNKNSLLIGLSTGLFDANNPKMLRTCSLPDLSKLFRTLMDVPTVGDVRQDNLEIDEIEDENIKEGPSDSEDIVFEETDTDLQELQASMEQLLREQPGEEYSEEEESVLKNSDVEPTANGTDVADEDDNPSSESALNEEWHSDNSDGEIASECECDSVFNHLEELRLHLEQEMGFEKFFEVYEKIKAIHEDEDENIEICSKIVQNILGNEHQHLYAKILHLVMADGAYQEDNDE
The conditions noted are these: at 0.1 µM.

Experiment [13] has as its target T5, Serine/threonine-protein kinase Nek1 (Homo sapiens). The conditions noted are these: at 1 µM.
The target of experiment [14] is T6, Serine/threonine-protein kinase Nek2 (Homo sapiens) (UniProt P51955).
T6 sequence (whole entry): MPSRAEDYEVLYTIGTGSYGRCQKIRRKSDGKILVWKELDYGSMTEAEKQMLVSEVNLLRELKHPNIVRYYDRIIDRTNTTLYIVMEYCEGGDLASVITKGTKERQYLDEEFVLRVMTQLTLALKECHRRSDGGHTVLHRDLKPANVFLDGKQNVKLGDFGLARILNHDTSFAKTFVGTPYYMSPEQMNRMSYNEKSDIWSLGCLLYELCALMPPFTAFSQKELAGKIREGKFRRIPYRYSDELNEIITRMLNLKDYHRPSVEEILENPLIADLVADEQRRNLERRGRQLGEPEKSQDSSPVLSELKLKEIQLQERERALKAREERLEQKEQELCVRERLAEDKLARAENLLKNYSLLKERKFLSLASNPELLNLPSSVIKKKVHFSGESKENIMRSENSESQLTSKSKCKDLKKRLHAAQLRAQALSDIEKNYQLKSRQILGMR
The conditions noted are these: at 0.1 µM.

The target of experiment [15] is T6, Serine/threonine-protein kinase Nek2 (Homo sapiens). The conditions noted are these: at 1 µM.
Experiment [16] deals with Serine/threonine-protein kinase Nek6 (Homo sapiens) (UniProt Q9HC98). The conditions noted are these: at 0.1 µM.
Serine/threonine-protein kinase Nek6 (Homo sapiens), sequence (Q9HC98 whole entry): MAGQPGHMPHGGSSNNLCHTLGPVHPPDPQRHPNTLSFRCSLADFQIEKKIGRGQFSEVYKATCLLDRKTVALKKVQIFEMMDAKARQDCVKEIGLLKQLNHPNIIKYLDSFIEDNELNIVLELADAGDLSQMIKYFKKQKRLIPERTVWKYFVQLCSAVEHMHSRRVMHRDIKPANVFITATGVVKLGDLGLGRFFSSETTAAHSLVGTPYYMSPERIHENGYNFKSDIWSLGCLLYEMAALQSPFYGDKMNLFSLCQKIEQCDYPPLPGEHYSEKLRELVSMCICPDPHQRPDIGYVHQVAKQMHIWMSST
For experiment [17] the target is unchanged. The conditions noted are these: at 1 µM.
Experiment [18] deals with Serine/threonine-protein kinase Nek7 (Homo sapiens) (UniProt Q8TDX7). The conditions noted are these: at 0.1 µM.
Serine/threonine-protein kinase Nek7 (Homo sapiens), sequence (Q8TDX7 whole entry, looked up): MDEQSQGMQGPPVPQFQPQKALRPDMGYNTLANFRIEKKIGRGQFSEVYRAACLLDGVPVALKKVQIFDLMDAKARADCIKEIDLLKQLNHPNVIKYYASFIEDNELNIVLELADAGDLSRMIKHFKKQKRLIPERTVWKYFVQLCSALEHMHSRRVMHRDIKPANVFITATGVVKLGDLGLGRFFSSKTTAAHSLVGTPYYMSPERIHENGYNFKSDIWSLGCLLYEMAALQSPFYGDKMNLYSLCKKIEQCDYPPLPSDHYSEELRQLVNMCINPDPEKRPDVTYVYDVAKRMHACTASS
For experiment [19] the target is unchanged. The conditions noted are these: at 1 µM.
In experiment [20] the target is T7, Serine/threonine-protein kinase Nek9 (Homo sapiens) (UniProt Q8TD19).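 Note: reported value is the mean percent inhibition of NEK9.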
T7 sequence (whole entry): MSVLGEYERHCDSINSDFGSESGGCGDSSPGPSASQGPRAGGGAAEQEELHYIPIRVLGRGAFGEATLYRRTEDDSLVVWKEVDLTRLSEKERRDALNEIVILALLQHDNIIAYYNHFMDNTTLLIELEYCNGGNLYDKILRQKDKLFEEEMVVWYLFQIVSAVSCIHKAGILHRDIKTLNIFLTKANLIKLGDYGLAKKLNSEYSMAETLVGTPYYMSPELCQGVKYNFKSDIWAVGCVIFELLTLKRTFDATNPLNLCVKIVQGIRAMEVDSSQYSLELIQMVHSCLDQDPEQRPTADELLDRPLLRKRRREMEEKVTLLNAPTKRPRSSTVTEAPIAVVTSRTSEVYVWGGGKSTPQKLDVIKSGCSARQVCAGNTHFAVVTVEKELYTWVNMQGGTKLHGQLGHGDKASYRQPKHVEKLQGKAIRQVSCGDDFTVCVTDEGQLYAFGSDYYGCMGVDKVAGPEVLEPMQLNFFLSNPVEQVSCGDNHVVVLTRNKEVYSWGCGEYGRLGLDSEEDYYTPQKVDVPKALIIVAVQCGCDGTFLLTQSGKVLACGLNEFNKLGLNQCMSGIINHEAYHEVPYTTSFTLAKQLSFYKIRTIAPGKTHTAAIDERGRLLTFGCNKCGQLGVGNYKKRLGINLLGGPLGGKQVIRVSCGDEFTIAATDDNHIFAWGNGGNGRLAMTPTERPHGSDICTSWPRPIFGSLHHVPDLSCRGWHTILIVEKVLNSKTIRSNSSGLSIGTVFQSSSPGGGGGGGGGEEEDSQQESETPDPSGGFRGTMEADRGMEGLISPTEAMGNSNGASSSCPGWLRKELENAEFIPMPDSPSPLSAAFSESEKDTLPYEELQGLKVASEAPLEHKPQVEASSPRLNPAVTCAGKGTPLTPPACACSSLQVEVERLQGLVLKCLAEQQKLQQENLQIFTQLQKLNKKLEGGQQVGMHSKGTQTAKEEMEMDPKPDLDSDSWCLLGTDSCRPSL
The conditions noted are these: at 0.1 µM.

Molecules are shown by their SMILES.

Casein kinase II subunit alpha (Homo sapiens), sequence (P68400 whole entry, looked up): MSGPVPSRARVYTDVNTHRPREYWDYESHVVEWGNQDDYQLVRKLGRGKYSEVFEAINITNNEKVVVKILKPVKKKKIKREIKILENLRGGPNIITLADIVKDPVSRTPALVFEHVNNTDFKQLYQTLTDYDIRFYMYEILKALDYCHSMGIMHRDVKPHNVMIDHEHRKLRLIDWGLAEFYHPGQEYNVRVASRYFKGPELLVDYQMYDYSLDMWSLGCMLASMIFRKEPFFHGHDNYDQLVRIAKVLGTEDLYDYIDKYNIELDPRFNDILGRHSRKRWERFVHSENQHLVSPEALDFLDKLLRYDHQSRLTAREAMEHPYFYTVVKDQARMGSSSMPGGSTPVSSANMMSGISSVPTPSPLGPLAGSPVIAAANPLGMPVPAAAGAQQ
Sphingosine kinase 1 (Homo sapiens), sequence (Q9NYA1 whole entry): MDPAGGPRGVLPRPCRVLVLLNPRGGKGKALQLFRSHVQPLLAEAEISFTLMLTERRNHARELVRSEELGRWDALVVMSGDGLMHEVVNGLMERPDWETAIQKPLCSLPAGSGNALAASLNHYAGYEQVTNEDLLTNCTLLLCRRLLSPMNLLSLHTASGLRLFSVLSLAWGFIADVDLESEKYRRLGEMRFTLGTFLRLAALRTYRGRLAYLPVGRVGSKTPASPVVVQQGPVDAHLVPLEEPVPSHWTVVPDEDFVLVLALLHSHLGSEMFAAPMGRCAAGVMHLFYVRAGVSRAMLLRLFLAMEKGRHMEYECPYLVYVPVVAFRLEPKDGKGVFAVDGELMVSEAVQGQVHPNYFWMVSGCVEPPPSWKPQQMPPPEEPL

With `CN(C)c1ccc2c(c1)/C(=C/Nc1ccc(S(N)(=O)=O)cc1)C(=O)N2`, the inhibition (in general, the relative decrease from the control value, in per cent) in experiment [1] was -2.05%; in experiment [2], 0.7%; in experiment [3] it was 0.06%; in experiment [4] it was 2.93%; in experiment [5], 18%; in [6], 1.67%. In addition, the inhibition in [7] turned out to be 6.64%; in experiment [8], 2.49%; in experiment [9] it was 1.1%; in [10], 4.67%; in [11], 23.1%; in experiment [12] it was 1.42%. The inhibition is 2.38% in [13]; 2.78% in experiment [14]; 3.05% in experiment [15]; 0.8% in experiment [16]; 2.13% in experiment [17]; 5.09% in [18]. For the same compound, the inhibition in [19] was 3.01%; in experiment [20] it was -1.19%.

These data come from ChEMBL document CHEMBL1961873, “Compounds: GSK PKIS; Assays: Nanosyn kinase panel” (2012).
